In all, about 5,500 compounds went through this assay and about 2,000 (36%) were called active. Roughly 18% stayed inconclusive and do not appear here. Rule as the data show it: active = normalized growth mostly below about 0.91 (no sharp cut-off); inconclusive = no clear call, values can overlap the other calls; inactive = mostly above about 0.92. Some of the results follow.
Assay: chemical genetic growth profiling, strain panel (AID 1159580);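 also: tested at 20 µM; growth read once vehicle control cultures reached saturation at 30 °C; 1 = growth at the plate median or of vehicle wells; lower values mean less growth of the strain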
Details: growth OD

Measured: normalized growth

CC1CCC2(OC1)OC1CC3C4CC[C@H]5C[C@@H](O)CC[C@]5(C)C4CC(=O)[C@]3(C)C1C2C (some centres not stated)
inactive: S. cerevisiae deletion strains, locus YJR075W, strain HOC1, stronger effect = lower value 1.01 | S. cerevisiae deletion strains, locus YKL009W, strain mrt4, stronger effect = lower value 0.965 | S. cerevisiae deletion strains, locus YKL068W, stronger effect = lower value 0.992 | S. cerevisiae deletion strains, locus YKL085W, strain MDH1 (second series), stronger effect = lower value 0.989 | S. cerevisiae deletion strains, locus YKL085W, strain MDH1, stronger effect = lower value 0.989 | S. cerevisiae deletion strains, locus YKL160W, strain elf1, stronger effect = lower value 1.01 | S. cerevisiae deletion strains, locus YKL190W, strain CNB1, stronger effect = lower value 1.01 | S. cerevisiae deletion strains, locus YKR001C, strain vps1, stronger effect = lower value 0.98 | S. cerevisiae deletion strains, locus YKR026C, strain gcn3, stronger effect = lower value 1.02 | S. cerevisiae deletion strains, locus YKR091W, strain srl3, stronger effect = lower value 1.01 | S. cerevisiae deletion strains, locus YLL001W, strain dnm1, stronger effect = lower value 0.987 | S. cerevisiae deletion strains, locus YLL026W, stronger effect = lower value 1.01 | S. cerevisiae deletion strains, locus YLL041C, strain sdh2, stronger effect = lower value 1 | S. cerevisiae deletion strains, locus YLR027C, strain aat2, stronger effect = lower value 1 | S. cerevisiae deletion strains, locus YLR039C, strain RIC1, stronger effect = lower value 0.972 | S. cerevisiae deletion strains, locus YLR058C, strain SHM2, stronger effect = lower value 1.01 | S. cerevisiae deletion strains, locus YLR102C, strain apc9, stronger effect = lower value 0.982 | S. cerevisiae deletion strains, locus YLR113W, strain HOG1, stronger effect = lower value 0.97 | S. cerevisiae deletion strains, locus YLR221C, strain rsa3, stronger effect = lower value 0.994 | S. cerevisiae deletion strains, locus YLR258W, strain gsy2, stronger effect = lower value 0.995 | S. cerevisiae deletion strains, locus YLR262C, strain YPT6 (second series), stronger effect = lower value 0.97 | S. cerevisiae deletion strains, locus YLR262C, strain YPT6, stronger effect = lower value 0.993 | S. cerevisiae deletion strains, locus YLR268W, strain sec22, stronger effect = lower value 0.952 | S. cerevisiae deletion strains, locus YLR320W, strain mms22, stronger effect = lower value 0.975 | S. cerevisiae deletion strains, locus YLR330W, strain CHS5, stronger effect = lower value 1.02 | S. cerevisiae deletion strains, locus YLR342W, strain FKS1 (second series), stronger effect = lower value 1.06 | S. cerevisiae deletion strains, locus YLR342W, strain FKS1, stronger effect = lower value 1 | S. cerevisiae deletion strains, locus YLR357W, strain rsc2, stronger effect = lower value 0.992 | S. cerevisiae deletion strains, locus YLR370C, strain arc18, stronger effect = lower value 1.02 | S. cerevisiae deletion strains, locus YLR371W, strain rom2, stronger effect = lower value 0.976 | S. cerevisiae deletion strains, locus YLR384C, strain iki3, stronger effect = lower value 1.02 | S. cerevisiae deletion strains, locus YLR418C, strain cdc73, stronger effect = lower value 0.934 | S. cerevisiae deletion strains, locus YML016C, strain PPZ1, stronger effect = lower value 1.01 | S. cerevisiae deletion strains, locus YML032C, strain rad52, stronger effect = lower value 0.965 | S. cerevisiae deletion strains, locus YML120C, strain ndi1, stronger effect = lower value 1 | S. cerevisiae deletion strains, locus YML124C, strain tub3, stronger effect = lower value 0.981 | S. cerevisiae deletion strains, locus YMR058W, strain fet3, stronger effect = lower value 1.03 | S. cerevisiae deletion strains, locus YMR078C, strain ctf18, stronger effect = lower value 1.01 | S. cerevisiae deletion strains, locus YMR125W, strain sto1, stronger effect = lower value 1.04 | S. cerevisiae deletion strains, locus YMR129W, stronger effect = lower value 1.03 | S. cerevisiae deletion strains, locus YMR205C, strain PFK2, stronger effect = lower value 1 | S. cerevisiae deletion strains, locus YMR223W, strain ubp8, stronger effect = lower value 0.999 | S. cerevisiae deletion strains, locus YMR231W, strain pep5, stronger effect = lower value 1.02 | S. cerevisiae deletion strains, locus YMR263W, strain SAP30, stronger effect = lower value 1.01 | S. cerevisiae deletion strains, locus YMR307W, strain GAS1, stronger effect = lower value 1.01 | S. cerevisiae deletion strains, locus YNL067W, strain RPL9B, stronger effect = lower value 0.991 | S. cerevisiae deletion strains, locus YNL071W, strain lat1, stronger effect = lower value 1.02 | S. cerevisiae deletion strains, locus YNL128W, strain TEP1, stronger effect = lower value 1.01 | S. cerevisiae deletion strains, locus YNL153C, strain GIM3, stronger effect = lower value 0.992 | S. cerevisiae deletion strains, locus YNL183C, strain NPR1, stronger effect = lower value 0.943 | S. cerevisiae deletion strains, locus YNL209W, strain ssb2, stronger effect = lower value 1.01 | S. cerevisiae deletion strains, locus YNL233W, strain BNI4, stronger effect = lower value 0.998 | S. cerevisiae deletion strains, locus YNL248C, strain rpa49, stronger effect = lower value 1.02 | S. cerevisiae deletion strains, locus YNL250W, strain rad50, stronger effect = lower value 0.98 | S. cerevisiae deletion strains, locus YNL271C, strain bni1, stronger effect = lower value 0.979 | S. cerevisiae deletion strains, locus YNL298W, strain CLA4, stronger effect = lower value 0.983 | S. cerevisiae deletion strains, locus YNL307C, strain MCK1, stronger effect = lower value 0.982 | S. cerevisiae deletion strains, locus YNL322C, strain KRE1 (second series), stronger effect = lower value 1.01 | S. cerevisiae deletion strains, locus YNL322C, strain KRE1, stronger effect = lower value 1.01 | S. cerevisiae deletion strains, locus YNR049C, strain mso1, stronger effect = lower value 1 | S. cerevisiae deletion strains, locus YNR052C, strain pop2, stronger effect = lower value 0.982 | S. cerevisiae deletion strains, locus YOL006C, strain TOP1, stronger effect = lower value 1.01 | S. cerevisiae deletion strains, locus YOL012C, strain htz1 0.834 | S. cerevisiae deletion strains, locus YOL147C, strain pex11, stronger effect = lower value 0.993 | S. cerevisiae deletion strains, locus YOR001W, strain rrp6, stronger effect = lower value 0.983 | S. cerevisiae deletion strains, locus YOR061W, strain CKA2, stronger effect = lower value 1.01 | S. cerevisiae deletion strains, locus YOR069W, strain VPS5, stronger effect = lower value 1.01 | S. cerevisiae deletion strains, locus YOR070C, strain gyp1, stronger effect = lower value 1.01 | S. cerevisiae deletion strains, locus YOR080W, strain dia2, stronger effect = lower value 1.04 | S. cerevisiae deletion strains, locus YOR083W, strain WHI5, stronger effect = lower value 0.957 | S. cerevisiae deletion strains, locus YOR106W, strain vam3, stronger effect = lower value 1.02 | S. cerevisiae deletion strains, locus YOR136W, strain idh2, stronger effect = lower value 0.995 | S. cerevisiae deletion strains, locus YOR144C, strain elg1, stronger effect = lower value 0.989 | S. cerevisiae deletion strains, locus YOR184W, strain ser1, stronger effect = lower value 0.96 | S. cerevisiae deletion strains, locus YOR231W, strain MKK1, stronger effect = lower value 0.963 | S. cerevisiae deletion strains, locus YOR265W, strain rbl2, stronger effect = lower value 1.01 | S. cerevisiae deletion strains, locus YOR270C, strain vph1, stronger effect = lower value 1.02 | S. cerevisiae deletion strains, locus YOR290C, strain snf2, stronger effect = lower value 1.03 | S. cerevisiae deletion strains, locus YOR316C, strain cot1, stronger effect = lower value 0.991 | S. cerevisiae deletion strains, locus YPL051W, strain arl3, stronger effect = lower value 1.02 | S. cerevisiae deletion strains, locus YPL055C, strain LGE1, stronger effect = lower value 1.02 | S. cerevisiae deletion strains, locus YPL078C, strain atp4, stronger effect = lower value 1.06 | S. cerevisiae deletion strains, locus YPL106C, strain sse1, stronger effect = lower value 1.02 | S. cerevisiae deletion strains, locus YPL240C, strain hsp82, stronger effect = lower value 1.01 | S. cerevisiae deletion strains, locus YPL241C, strain CIN2, stronger effect = lower value 1.01 | S. cerevisiae deletion strains, locus YPL256C, strain CLN2, stronger effect = lower value 0.963 | S. cerevisiae deletion strains, locus YPR119W, strain clb2, stronger effect = lower value 0.989 | S. cerevisiae deletion strains, locus YPR141C, strain kar3, stronger effect = lower value 0.986 | S. cerevisiae deletion strains, locus YPR163C, strain tif3, stronger effect = lower value 0.98 | S. cerevisiae deletion strains, locus YPR167C, strain met16, stronger effect = lower value 0.99 | S. cerevisiae deletion strains, strain wtn01, stronger effect = lower value 0.96 | S. cerevisiae strains, strain wild type, stronger effect = lower value 1.01

Reference: PubChem BioAssay AID1159580 (chemical genetic matrix, 2015)
